Assay results: the supplement of paper PMC11732987, “Enantioselective OTUD7B fragment discovery through chemoproteomics screening and high-throughput optimisation” (Communications Chemistry, 2025)

Legend:
Test in all cases: log2 ratio of Biotin-Ahx-Ub-VS probe labelling (fragment/DMSO); higher = less target engagement (more negative = stronger competition), active = hit call of the paper (q ≤ 0.05, log2 ratio ≤ -1)
Details in all cases: compound concentration: 200 uM; treatment time: 3 h
USP9X = USP9X (UniProt Q93008)
Method in brief: (§1)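 HEK293T lysate (495 µg per sample, in Tris/CHAPS/IGEPAL buffer with protease inhibitors) was exposed in triplicate for 3 h to fragment at 200 µM or to vehicle, then to Biotin-Ahx-Ub-VS at 0.5 µM final for 1 h. Labelled DUBs were enriched on NeutrAvidin, digested with LysC and trypsin, and analysed by diaPASEF LC-MS/MS. Spectronaut label-free quantities were normalised to the global median, and values are average log2 ratios of fragment over vehicle from an unpaired t-test. Only proteins with ≥2 unique peptides were used.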

UniProt O00487 = molecular target: UniProt O00487
Method in brief: as §1

UniProt O00507 = molecular target: UniProt O00507
Method in brief: as §1

UniProt P51784 = molecular target: UniProt P51784
Method in brief: as §1

UniProt Q5T2D3 = molecular target: T1, UniProt Q5T2D3
T1 sequence (whole entry): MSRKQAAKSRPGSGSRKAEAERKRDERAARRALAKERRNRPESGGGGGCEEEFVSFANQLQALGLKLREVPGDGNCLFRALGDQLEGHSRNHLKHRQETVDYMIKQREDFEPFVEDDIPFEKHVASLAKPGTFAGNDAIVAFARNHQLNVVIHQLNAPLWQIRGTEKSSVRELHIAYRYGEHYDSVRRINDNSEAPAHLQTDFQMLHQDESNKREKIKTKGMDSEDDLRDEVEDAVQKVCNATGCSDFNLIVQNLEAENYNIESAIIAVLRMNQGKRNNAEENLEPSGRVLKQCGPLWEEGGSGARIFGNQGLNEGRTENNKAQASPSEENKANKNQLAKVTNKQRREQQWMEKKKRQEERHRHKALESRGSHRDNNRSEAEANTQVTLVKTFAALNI
Method in brief: as §1

UniProt Q8TE49 = molecular target: T2, UniProt Q8TE49
T2 sequence (whole entry): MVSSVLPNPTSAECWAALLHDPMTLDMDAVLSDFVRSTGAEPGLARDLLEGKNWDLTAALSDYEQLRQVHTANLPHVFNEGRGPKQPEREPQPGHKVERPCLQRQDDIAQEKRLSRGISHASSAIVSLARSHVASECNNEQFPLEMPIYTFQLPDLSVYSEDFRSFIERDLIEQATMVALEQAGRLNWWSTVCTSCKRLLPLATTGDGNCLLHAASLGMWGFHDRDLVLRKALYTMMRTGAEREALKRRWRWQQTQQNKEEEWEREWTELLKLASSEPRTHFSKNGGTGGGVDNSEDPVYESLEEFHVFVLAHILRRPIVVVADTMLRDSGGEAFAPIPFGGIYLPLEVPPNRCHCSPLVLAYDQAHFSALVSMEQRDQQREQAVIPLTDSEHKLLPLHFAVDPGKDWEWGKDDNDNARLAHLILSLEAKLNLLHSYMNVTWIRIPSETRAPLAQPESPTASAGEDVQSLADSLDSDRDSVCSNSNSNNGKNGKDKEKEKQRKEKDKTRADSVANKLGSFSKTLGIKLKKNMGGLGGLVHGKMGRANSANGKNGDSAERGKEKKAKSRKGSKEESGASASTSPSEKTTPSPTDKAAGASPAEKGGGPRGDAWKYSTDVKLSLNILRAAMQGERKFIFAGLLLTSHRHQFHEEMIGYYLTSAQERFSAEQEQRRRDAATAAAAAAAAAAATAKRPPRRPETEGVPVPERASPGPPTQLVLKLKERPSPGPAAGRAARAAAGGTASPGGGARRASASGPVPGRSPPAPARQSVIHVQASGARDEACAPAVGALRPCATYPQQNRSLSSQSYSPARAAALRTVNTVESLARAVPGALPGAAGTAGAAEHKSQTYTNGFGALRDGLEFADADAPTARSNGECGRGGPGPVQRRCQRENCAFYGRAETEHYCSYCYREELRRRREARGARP
Method in brief: as §1

UniProt Q9P2H5 = molecular target: T3, UniProt Q9P2H5
T3 sequence (whole entry): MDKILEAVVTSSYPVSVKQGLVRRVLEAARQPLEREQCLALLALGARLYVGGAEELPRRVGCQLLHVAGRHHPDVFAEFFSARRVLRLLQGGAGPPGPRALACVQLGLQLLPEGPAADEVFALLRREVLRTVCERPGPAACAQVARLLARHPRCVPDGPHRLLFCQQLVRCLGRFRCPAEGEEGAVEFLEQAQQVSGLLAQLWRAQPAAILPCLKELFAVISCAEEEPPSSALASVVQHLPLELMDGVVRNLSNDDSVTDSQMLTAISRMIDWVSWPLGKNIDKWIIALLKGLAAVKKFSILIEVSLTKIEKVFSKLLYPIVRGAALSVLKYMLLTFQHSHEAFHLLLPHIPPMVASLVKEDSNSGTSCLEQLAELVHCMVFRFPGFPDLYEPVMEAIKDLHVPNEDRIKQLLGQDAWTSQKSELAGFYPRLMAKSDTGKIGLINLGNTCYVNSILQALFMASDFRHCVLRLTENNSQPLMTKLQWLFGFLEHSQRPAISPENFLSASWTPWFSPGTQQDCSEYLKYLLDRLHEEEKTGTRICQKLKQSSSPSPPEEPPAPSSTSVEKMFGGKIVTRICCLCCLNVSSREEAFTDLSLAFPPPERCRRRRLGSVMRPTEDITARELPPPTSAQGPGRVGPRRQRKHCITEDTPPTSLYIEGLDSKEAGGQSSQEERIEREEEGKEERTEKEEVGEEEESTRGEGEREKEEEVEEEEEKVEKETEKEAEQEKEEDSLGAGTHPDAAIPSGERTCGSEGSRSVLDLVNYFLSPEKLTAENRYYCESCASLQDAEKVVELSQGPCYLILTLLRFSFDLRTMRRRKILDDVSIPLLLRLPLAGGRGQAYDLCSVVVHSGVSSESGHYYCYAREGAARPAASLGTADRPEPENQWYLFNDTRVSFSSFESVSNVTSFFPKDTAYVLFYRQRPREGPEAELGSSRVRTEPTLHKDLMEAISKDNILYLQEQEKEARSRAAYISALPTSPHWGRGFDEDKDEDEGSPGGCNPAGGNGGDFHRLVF
Method in brief: as §1

UniProt Q9UGI0 = molecular target: T4, UniProt Q9UGI0
T4 sequence (whole entry): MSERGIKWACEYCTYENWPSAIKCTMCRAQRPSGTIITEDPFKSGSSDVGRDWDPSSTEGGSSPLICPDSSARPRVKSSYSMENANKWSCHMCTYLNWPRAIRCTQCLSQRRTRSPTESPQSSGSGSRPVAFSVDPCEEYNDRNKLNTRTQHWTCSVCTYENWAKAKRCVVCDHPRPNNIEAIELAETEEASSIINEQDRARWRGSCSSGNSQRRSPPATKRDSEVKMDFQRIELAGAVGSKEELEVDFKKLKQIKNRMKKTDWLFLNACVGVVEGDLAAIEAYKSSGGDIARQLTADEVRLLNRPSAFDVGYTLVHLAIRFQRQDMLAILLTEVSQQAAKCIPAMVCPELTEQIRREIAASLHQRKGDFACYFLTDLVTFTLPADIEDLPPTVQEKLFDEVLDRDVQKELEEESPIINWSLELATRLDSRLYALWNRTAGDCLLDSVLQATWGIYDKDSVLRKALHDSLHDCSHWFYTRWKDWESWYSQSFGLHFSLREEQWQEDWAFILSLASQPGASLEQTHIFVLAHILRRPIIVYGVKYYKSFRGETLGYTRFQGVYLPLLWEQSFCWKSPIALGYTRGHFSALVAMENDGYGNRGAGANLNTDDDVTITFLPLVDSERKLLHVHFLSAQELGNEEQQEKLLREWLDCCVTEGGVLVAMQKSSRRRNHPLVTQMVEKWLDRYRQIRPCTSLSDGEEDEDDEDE
Method in brief: as §1

YOD1 = molecular target: T5, YOD1 (UniProt Q5VVQ6)
T5 sequence (whole entry): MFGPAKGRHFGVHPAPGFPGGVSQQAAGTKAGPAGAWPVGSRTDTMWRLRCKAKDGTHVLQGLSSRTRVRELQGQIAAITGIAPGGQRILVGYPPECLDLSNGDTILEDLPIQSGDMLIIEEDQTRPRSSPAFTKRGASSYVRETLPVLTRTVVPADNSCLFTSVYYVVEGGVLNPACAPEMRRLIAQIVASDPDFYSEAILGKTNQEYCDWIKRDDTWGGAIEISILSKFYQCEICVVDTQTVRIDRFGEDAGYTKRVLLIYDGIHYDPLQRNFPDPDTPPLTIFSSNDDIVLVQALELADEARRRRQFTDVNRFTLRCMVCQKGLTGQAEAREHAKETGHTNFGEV
Method in brief: as §1

Measured: log2 ratio of Biotin-Ahx-Ub-VS probe labelling

Chain of UniProt P51784 (P51784 whole entry): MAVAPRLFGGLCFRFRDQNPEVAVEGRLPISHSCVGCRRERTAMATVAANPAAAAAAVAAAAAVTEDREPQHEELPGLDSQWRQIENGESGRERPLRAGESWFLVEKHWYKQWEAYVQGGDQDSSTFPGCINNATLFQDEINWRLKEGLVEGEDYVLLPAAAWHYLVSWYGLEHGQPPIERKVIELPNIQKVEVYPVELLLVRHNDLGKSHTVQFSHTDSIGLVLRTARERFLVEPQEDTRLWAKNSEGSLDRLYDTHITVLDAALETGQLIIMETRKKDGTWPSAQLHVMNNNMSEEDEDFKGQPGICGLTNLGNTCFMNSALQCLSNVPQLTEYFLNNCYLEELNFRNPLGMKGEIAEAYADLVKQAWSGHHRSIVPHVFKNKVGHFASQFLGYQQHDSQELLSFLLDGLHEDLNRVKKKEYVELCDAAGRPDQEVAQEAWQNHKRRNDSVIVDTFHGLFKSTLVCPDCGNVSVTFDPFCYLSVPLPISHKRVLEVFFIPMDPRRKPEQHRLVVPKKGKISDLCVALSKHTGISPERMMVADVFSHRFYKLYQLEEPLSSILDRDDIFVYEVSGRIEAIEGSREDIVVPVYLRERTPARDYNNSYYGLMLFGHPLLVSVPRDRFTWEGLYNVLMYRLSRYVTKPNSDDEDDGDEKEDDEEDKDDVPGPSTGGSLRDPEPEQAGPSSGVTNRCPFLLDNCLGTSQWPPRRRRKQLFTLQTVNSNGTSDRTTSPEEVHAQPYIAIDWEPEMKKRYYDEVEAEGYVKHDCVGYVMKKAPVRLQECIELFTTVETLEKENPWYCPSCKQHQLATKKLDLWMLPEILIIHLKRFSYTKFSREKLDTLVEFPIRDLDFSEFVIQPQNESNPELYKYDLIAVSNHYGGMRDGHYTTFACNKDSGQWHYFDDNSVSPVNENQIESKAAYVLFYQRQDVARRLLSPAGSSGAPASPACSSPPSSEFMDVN
Chain of UniProt O00487 (O00487 whole entry): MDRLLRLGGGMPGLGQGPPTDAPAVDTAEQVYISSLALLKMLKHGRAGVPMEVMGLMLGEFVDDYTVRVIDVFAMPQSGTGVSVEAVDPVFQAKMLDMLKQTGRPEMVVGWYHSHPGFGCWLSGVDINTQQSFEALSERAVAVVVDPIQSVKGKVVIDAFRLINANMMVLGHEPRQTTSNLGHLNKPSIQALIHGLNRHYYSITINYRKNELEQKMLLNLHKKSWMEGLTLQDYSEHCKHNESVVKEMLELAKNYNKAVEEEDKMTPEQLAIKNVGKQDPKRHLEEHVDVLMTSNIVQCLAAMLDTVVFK
Chain of USP9X (Q93008 whole entry, the tested form may be a part): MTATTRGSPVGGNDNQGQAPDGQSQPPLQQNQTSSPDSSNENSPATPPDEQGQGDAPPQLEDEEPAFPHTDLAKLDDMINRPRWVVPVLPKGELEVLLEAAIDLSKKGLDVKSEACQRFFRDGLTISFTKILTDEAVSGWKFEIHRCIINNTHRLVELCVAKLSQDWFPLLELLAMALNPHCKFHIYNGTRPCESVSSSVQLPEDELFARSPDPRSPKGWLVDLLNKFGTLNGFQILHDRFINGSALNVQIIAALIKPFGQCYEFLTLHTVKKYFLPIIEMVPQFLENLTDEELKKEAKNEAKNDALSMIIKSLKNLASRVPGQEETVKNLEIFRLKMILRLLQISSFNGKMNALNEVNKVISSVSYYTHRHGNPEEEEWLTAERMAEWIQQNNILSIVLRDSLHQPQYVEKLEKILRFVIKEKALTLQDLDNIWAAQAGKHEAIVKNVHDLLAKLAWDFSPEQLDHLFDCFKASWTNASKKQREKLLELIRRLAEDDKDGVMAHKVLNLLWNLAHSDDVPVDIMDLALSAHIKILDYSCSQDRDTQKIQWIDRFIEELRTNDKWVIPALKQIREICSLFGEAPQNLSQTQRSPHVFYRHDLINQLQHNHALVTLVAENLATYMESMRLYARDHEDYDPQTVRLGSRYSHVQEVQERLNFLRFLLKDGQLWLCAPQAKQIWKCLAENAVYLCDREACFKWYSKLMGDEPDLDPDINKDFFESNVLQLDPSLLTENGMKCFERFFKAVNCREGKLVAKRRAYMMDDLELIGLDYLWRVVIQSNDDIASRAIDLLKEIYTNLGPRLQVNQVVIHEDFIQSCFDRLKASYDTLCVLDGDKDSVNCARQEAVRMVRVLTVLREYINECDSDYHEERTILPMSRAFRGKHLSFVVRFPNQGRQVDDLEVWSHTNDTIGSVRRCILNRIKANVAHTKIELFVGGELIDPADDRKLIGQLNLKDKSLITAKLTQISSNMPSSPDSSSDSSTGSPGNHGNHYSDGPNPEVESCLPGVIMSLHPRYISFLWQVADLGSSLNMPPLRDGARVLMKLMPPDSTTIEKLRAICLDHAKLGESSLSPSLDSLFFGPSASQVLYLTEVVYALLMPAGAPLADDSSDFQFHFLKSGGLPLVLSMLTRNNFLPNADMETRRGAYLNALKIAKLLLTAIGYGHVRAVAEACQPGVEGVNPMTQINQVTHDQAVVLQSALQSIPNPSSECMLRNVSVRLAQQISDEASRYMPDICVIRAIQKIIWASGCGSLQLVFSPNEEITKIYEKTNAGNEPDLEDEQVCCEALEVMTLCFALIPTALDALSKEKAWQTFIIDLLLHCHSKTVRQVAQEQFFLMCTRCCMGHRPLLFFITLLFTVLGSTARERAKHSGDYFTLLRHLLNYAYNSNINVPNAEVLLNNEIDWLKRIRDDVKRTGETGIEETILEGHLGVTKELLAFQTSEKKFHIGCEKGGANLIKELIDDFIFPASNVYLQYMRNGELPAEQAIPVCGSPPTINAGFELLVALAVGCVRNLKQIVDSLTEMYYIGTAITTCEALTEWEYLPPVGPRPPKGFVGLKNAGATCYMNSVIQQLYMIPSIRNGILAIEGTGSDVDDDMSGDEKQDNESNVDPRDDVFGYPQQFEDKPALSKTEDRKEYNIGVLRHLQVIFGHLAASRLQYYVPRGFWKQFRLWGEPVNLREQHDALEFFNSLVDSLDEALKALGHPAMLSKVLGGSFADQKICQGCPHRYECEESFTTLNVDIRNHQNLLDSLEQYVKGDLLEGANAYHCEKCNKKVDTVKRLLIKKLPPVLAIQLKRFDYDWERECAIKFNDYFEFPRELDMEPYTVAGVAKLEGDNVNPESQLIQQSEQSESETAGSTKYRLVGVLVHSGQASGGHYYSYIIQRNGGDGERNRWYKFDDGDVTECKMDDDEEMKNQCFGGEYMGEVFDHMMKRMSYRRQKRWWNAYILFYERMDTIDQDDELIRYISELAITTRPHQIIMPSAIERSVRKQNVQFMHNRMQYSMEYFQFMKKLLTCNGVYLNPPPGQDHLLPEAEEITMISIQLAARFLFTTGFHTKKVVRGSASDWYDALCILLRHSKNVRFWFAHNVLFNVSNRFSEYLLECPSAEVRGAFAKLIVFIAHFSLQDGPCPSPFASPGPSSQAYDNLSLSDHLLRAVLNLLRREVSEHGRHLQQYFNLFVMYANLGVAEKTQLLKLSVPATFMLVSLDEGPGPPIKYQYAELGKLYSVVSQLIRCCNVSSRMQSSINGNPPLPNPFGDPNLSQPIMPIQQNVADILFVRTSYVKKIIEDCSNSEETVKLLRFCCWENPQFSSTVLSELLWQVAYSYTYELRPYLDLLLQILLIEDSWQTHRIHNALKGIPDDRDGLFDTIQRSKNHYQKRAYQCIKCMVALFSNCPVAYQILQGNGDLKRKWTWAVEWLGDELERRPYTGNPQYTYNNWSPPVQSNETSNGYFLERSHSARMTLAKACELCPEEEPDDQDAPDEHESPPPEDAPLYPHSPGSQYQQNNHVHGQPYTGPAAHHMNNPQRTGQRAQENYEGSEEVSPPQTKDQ

O=C(CCl)NC1CCCCNC1=O (centres undefined)
inactive: USP9X -0.297 | UniProt O00487 -0.13 | UniProt O00507 -0.323 | UniProt P51784 -0.117 | UniProt Q5T2D3 -0.329 | UniProt Q8TE49 -0.574 | UniProt Q9P2H5 -0.277 | UniProt Q9UGI0 -0.309 | YOD1 -0.218
